Experimental findings from article PMC7862700, “An all-to-all approach to the identification of sequence-specific readers for epigenetic DNA modifications on cytosine” are described below.

Test in all cases: DAPPL (digital affinity profiling via proximity ligation, sequencing); 10 mM Tris-HCl pH 7.5, 50 mM NaCl, 1 mM DTT, 4% glycerol, room temperature, 30 min; GST-TFs on glutathione beads, 16-mer random dsDNA library, 0.1% formaldehyde crosslink after washing; high values mean tight binding
The target of one assay is T1, FLI1 (Homo sapiens, UniProt Q01543 1-452).
T1 sequence: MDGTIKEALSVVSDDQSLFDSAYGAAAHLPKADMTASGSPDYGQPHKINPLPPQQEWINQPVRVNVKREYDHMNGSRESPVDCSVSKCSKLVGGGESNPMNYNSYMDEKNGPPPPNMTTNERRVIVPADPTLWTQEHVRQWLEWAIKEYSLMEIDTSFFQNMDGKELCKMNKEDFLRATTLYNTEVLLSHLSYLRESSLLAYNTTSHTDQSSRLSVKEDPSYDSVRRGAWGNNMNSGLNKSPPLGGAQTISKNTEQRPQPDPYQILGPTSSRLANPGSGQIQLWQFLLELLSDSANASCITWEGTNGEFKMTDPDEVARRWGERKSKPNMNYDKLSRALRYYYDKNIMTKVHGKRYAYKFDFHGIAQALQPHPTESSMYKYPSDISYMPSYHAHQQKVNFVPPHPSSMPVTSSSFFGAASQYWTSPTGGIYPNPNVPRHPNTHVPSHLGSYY
The settings on record: protein: recombinant; tags: N-terminal GST; dsDNA, one strand shown. The method in brief:
(§1)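 Pools were built from human transcription factors expressed in yeast as GST fusions, captured on glutathione beads and DNA-barcoded, along with a tag-only sample. Incubation with 200 nmole of a 16-mer random double-stranded DNA library lasted 30 min at room temperature in Tris/NaCl/DTT/glycerol buffer, and was followed by washing, 0.1% formaldehyde crosslinking, proximity ligation, PCR amplification and Illumina NextSeq500 sequencing. Binding signal is the quotient of each hexamer's read frequency for a factor and its frequency for the tag-only sample.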

The next assay addresses T2, ELK1 (Homo sapiens, UniProt P19419 1-428).
T2 sequence: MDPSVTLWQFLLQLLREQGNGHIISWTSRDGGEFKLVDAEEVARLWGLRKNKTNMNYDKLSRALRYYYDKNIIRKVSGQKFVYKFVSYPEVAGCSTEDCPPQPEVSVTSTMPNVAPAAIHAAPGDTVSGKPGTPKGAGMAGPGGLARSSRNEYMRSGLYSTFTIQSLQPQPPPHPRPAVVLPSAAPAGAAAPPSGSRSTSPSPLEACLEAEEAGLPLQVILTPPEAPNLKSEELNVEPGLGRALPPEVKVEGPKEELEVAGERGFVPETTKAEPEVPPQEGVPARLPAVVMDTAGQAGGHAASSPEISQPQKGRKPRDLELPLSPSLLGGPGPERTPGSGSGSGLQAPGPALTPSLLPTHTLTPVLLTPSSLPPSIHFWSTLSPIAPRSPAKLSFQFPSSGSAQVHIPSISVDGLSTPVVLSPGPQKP
Particulars: protein: recombinant; tags: N-terminal GST; dsDNA, one strand shown. The method in brief:
as §1

Another assay addresses T3, GABPA (Homo sapiens, UniProt Q06546 1-454).
T3 sequence: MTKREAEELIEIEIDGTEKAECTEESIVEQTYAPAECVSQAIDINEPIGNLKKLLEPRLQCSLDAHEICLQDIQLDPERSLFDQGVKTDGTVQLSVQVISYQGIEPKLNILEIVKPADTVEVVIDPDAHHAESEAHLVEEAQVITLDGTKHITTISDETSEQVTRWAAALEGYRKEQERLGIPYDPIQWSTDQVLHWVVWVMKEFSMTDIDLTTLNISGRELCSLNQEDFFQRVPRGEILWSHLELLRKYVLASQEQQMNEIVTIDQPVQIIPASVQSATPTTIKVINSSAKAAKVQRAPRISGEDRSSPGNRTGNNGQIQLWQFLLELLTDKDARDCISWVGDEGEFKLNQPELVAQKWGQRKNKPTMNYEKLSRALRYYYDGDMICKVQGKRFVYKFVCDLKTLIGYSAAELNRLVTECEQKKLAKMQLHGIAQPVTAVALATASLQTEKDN
The settings on record: protein: recombinant; tags: N-terminal GST; dsDNA, one strand shown. The method in brief:
as §1

The target in another assay is T4, ERG (Homo sapiens, UniProt P11308 1-479).
T4 sequence: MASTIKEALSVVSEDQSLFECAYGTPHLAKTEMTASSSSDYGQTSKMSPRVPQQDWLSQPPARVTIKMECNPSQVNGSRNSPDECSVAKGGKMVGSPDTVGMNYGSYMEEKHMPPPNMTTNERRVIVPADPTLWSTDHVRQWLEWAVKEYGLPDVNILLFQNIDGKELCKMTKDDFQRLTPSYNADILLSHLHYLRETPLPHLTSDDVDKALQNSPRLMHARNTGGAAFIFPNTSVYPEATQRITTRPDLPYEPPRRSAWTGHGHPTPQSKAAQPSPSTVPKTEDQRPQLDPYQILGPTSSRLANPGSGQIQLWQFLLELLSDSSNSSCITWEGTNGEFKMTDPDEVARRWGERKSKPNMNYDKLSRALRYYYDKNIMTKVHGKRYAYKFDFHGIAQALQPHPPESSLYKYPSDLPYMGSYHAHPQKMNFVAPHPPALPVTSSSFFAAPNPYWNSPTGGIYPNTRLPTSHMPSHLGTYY
The settings on record: protein: recombinant; tags: N-terminal GST; dsDNA, one strand shown. The method in brief:
as §1

Another assay addresses ELF1 (Homo sapiens, UniProt P32519 1-619). Particulars: protein: recombinant; tags: N-terminal GST; dsDNA, one strand shown. The gist of the method: as §1
The target in a further assay is T5, EHF (Homo sapiens, UniProt Q9NZC4 1-300).
T5 sequence: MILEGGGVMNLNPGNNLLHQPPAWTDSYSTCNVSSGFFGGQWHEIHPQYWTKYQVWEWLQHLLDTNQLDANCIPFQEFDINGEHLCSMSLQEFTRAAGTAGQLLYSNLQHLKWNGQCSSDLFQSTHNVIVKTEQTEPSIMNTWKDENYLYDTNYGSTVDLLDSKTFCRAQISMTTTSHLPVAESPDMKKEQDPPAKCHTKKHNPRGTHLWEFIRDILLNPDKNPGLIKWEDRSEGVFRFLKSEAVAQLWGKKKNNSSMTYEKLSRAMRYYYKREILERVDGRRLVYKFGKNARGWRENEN
Particulars: protein: recombinant; tags: N-terminal GST; dsDNA, one strand shown. The gist of the method: as §1

The next assay addresses SPI1 (Homo sapiens, UniProt P17947 1-270). Particulars: protein: recombinant; tags: N-terminal GST; dsDNA, one strand shown. The gist of the method:
as §1

For a further assay, the target named is SPIB (Homo sapiens, UniProt Q01892 1-262). The settings on record: protein: recombinant; tags: N-terminal GST; dsDNA, one strand shown. The gist of the method: as §1
A further assay addresses T6, ELK3 (Homo sapiens, UniProt P41970 1-407).
T6 sequence: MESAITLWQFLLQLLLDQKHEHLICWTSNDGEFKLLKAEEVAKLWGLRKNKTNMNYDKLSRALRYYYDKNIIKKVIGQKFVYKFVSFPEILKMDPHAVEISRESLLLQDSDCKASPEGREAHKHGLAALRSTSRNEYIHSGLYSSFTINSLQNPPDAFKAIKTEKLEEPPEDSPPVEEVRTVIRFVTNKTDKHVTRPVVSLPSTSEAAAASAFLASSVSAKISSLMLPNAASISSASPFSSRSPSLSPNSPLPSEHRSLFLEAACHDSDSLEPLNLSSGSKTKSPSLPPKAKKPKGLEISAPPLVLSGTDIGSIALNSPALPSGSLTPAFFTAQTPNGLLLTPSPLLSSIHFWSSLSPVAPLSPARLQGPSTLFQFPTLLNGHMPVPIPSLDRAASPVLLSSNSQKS
The settings on record: protein: recombinant; tags: N-terminal GST; dsDNA, one strand shown. The method in brief:
as §1

The target in another assay is T7, FEV (Homo sapiens, UniProt Q99581 1-238).
T7 sequence: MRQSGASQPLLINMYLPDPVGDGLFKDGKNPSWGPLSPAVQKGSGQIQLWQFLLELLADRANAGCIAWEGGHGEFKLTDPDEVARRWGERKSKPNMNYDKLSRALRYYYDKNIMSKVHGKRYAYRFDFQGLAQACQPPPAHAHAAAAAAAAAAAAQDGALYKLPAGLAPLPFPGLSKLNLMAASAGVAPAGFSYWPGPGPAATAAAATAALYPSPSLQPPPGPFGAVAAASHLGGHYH
Particulars: protein: recombinant; tags: N-terminal GST; dsDNA, one strand shown. The method in brief:
as §1

The target of a further assay is ETV5 (Homo sapiens, UniProt P41161 1-510). The settings on record: protein: recombinant; tags: N-terminal GST; dsDNA, one strand shown. The method in brief: as §1
A further assay concerns the target HSF1 (Homo sapiens, UniProt Q00613 1-529). The settings on record: protein: recombinant; tags: N-terminal GST; chain copies: 3; dsDNA, one strand shown. The gist of the method: as §1
A further assay deals with T8, SPIC (Homo sapiens, UniProt Q8N5J4 1-248).
T8 sequence: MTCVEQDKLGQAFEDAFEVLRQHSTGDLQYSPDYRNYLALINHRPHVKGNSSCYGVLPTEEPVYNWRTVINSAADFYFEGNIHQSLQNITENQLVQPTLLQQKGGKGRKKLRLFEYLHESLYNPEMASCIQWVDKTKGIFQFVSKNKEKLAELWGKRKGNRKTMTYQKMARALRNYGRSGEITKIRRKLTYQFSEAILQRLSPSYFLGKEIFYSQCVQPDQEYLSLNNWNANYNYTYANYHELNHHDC
Particulars: protein: recombinant; tags: N-terminal GST; dsDNA, one strand shown. The method in brief: as §1

The target of the next assay is ELF4 (Homo sapiens, UniProt Q99607 1-663). The settings on record: protein: recombinant; tags: N-terminal GST; dsDNA, one strand shown. The method in brief: as §1
For the next assay, the target named is T9, ELK4 (Homo sapiens, UniProt P28324-2 1-405).
T9 sequence: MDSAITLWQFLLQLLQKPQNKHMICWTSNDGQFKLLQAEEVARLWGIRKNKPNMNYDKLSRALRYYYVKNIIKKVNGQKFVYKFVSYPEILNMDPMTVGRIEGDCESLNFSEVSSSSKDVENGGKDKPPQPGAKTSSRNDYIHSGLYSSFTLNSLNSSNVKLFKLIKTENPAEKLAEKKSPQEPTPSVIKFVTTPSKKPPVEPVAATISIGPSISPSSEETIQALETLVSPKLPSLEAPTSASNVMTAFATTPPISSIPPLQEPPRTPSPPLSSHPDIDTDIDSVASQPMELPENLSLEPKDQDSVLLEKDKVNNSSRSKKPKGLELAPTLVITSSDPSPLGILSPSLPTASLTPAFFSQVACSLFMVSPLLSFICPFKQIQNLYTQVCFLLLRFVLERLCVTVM
Particulars: protein: recombinant; tags: N-terminal GST; dsDNA, one strand shown. The method in brief:
as §1

Another assay has as its target T10, ETV2 (Homo sapiens, UniProt O00321 1-342).
T10 sequence: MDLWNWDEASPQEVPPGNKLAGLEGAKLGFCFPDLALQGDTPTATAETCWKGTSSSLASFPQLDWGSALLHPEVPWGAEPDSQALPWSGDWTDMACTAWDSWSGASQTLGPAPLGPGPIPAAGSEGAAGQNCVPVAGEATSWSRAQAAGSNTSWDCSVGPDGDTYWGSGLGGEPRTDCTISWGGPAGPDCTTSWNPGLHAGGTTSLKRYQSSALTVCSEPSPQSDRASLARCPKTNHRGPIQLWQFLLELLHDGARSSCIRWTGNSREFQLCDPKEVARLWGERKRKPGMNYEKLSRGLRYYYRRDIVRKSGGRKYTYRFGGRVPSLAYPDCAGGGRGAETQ
Particulars: protein: recombinant; tags: N-terminal GST; dsDNA, one strand shown. The method in brief: as §1

A further assay deals with T11, ELF3 (Homo sapiens, UniProt P78545 1-371).
T11 sequence: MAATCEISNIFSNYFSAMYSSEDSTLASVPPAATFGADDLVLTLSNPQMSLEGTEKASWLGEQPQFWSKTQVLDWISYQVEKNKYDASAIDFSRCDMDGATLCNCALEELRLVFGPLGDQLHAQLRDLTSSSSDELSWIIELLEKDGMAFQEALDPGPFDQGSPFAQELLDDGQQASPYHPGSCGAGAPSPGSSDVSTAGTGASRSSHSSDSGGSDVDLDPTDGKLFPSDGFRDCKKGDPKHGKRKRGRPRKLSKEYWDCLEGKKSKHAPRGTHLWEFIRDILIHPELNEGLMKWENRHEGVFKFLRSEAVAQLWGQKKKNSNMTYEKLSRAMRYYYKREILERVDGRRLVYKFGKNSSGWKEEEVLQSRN
The settings on record: protein: recombinant; tags: N-terminal GST; dsDNA, one strand shown. The gist of the method:
as §1

Another assay addresses CRX (Homo sapiens, UniProt O43186 1-299). The settings on record: protein: recombinant; tags: N-terminal GST; dsDNA, one strand shown. The gist of the method: as §1
The target in a further assay is ETV1 (Homo sapiens, UniProt P50549 1-477). Particulars: protein: recombinant; tags: N-terminal GST; dsDNA, one strand shown. The gist of the method: as §1
Chain of ETV1 (P50549 whole entry): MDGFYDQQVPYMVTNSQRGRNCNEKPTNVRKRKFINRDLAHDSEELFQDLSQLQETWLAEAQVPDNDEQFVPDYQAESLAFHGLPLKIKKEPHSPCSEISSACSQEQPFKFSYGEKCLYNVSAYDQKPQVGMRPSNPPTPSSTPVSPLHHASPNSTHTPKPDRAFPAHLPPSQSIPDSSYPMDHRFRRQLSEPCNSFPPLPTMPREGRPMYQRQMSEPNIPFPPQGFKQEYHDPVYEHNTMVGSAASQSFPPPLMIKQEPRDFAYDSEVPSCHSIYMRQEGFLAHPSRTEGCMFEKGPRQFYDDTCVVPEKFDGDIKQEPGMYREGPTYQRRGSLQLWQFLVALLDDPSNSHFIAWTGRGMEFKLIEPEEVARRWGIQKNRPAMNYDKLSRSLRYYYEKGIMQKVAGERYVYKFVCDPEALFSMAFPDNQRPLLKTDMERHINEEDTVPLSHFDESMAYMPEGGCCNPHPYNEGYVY

Chain of CRX (O43186 whole entry): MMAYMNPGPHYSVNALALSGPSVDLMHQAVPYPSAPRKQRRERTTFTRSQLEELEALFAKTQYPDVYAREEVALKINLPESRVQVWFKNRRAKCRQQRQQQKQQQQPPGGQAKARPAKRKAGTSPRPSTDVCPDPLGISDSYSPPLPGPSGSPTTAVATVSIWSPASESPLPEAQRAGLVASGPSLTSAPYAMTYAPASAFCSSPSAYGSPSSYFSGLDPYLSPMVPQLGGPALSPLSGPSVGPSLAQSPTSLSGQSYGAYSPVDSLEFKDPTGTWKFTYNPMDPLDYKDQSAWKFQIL
Chain of ELF1 (P32519 whole entry): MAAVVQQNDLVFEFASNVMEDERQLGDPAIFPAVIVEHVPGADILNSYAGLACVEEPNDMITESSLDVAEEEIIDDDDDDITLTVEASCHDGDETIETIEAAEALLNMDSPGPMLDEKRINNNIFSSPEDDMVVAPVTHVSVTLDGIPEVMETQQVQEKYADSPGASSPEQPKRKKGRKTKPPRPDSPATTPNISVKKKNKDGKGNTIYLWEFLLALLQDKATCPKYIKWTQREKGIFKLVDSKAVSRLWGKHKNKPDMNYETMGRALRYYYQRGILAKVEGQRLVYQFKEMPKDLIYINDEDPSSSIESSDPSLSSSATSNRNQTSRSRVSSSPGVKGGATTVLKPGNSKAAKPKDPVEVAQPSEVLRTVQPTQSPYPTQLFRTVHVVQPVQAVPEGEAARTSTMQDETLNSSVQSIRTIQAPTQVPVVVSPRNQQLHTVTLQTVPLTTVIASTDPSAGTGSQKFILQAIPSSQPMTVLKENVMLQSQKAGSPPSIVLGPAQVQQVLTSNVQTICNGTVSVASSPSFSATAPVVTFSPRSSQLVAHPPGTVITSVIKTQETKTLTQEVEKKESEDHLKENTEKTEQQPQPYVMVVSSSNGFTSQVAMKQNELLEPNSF
Chain of ETV5 (P41161 whole entry): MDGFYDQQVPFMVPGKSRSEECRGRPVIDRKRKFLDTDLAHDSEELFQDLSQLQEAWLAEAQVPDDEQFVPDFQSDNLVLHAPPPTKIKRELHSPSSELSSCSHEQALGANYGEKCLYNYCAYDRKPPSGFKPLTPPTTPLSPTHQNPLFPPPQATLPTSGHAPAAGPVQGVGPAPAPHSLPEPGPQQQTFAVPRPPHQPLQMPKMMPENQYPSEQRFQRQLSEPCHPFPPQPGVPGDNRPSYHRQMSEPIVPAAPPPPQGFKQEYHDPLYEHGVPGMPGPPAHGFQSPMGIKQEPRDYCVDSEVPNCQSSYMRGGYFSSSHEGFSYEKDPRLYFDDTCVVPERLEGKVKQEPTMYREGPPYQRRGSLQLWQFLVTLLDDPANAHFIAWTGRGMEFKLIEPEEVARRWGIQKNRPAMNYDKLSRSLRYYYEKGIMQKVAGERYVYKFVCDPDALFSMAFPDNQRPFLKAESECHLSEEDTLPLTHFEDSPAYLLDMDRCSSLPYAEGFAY
Chain of HSF1 (Q00613 whole entry): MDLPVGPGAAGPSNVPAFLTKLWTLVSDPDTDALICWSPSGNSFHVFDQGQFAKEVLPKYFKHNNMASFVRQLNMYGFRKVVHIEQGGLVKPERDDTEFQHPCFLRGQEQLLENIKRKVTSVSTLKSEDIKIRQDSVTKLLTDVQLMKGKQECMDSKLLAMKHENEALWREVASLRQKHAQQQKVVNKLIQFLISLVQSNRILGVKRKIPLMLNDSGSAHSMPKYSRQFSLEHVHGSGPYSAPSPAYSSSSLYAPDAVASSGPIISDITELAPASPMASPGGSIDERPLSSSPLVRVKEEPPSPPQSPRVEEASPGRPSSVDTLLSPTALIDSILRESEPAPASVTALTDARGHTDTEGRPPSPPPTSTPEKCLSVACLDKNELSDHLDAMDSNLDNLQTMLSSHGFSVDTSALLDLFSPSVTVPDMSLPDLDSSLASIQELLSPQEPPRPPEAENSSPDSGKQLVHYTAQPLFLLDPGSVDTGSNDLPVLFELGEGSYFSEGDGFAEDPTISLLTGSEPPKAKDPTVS
Chain of SPIB (Q01892 whole entry): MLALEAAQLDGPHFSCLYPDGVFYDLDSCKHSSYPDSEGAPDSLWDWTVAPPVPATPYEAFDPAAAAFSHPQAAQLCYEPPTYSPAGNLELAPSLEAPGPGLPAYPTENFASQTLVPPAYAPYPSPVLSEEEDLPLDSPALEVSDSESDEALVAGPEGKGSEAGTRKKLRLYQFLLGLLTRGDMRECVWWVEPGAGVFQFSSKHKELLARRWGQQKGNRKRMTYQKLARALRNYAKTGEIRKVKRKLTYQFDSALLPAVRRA
Chain of ELF4 (Q99607 whole entry): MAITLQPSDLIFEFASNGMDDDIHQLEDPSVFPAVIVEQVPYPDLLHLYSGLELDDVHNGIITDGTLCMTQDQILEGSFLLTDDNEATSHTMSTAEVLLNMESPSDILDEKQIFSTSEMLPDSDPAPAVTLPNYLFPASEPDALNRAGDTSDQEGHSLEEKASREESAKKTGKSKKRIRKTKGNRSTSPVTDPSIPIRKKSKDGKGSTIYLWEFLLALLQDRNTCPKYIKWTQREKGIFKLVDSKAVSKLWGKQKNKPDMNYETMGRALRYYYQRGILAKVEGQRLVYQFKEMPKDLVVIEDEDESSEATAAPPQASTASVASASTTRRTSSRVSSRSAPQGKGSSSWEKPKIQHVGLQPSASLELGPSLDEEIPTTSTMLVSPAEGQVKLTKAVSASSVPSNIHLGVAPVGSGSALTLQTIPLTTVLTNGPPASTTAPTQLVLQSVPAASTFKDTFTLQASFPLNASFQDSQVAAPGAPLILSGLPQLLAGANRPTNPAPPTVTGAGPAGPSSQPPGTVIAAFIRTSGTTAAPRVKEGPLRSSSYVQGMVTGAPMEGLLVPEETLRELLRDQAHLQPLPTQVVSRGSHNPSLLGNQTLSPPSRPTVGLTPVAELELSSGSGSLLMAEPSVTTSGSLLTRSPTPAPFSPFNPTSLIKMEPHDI

For TGTTTA, the binding signal in the assay with FLI1 was 1.2 fold enrichment (6-mer frequency, TF over GST control); with ELK1, 1.09 fold enrichment (6-mer frequency, TF over GST control); with GABPA it was 1.18 fold enrichment (6-mer frequency, TF over GST control); in the assay with ERG, 1.17 fold enrichment (6-mer frequency, TF over GST control); with ELF1 it was 1.13 fold enrichment (6-mer frequency, TF over GST control); with EHF it was 1.19 fold enrichment (6-mer frequency, TF over GST control). In addition, the binding signal with SPI1 was 1.12 fold enrichment (6-mer frequency, TF over GST control); with SPIB, 1.21 fold enrichment (6-mer frequency, TF over GST control); in the assay with ELK3, 1.2 fold enrichment (6-mer frequency, TF over GST control); with FEV it was 1.12 fold enrichment (6-mer frequency, TF over GST control); in the assay with ETV5 it was 1.19 fold enrichment (6-mer frequency, TF over GST control); in the assay with HSF1, 1.12 fold enrichment (6-mer frequency, TF over GST control). Moreover, the binding signal with SPIC was 1.05 fold enrichment (6-mer frequency, TF over GST control); in the assay with ELF4 it was 1.11 fold enrichment (6-mer frequency, TF over GST control); in the assay with ELK4 it was 1.25 fold enrichment (6-mer frequency, TF over GST control); with ETV2 it was 1.04 fold enrichment (6-mer frequency, TF over GST control); with ELF3, 1.22 fold enrichment (6-mer frequency, TF over GST control); in the assay with CRX it was 1.25 fold enrichment (6-mer frequency, TF over GST control). The binding signal in the assay with ETV1 is 1.09 fold enrichment (6-mer frequency, TF over GST control).
